# PLK1 PBD block = qHTS for Inhibitors of PLK1-PDB (polo-like kinase 1 - polo-box domain): Primary Screen; Serine/threonine-protein kinase PLK1 (Homo sapiens), P53350; Plk1 PBD binding of FITC phosphopeptide, fluorescence polarization; Potency, µM, usual class: inhibitors; hit rate 2.8% among 360,000; AID 720504, 2013; note: series mostly up to about 57 µM; nearly all actives have a fitted effect of over 65% in size
# Target sequence (P53350 whole entry, looked up, the tested form may be a part): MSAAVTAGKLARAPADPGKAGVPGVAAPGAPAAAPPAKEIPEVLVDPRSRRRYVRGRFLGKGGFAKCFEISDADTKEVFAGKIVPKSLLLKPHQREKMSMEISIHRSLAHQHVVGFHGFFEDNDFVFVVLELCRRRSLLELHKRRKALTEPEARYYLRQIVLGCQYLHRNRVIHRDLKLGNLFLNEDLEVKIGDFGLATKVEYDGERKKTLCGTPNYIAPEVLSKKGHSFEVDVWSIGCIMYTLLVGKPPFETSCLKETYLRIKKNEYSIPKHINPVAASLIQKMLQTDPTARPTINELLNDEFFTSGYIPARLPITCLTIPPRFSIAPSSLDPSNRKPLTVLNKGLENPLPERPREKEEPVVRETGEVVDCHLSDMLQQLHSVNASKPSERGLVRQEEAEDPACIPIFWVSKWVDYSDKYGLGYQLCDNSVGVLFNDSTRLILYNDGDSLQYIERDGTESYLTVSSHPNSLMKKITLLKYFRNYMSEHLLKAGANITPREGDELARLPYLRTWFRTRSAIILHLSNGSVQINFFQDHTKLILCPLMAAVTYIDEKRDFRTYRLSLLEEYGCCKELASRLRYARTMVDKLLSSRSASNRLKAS
# HP1b binding inh = HTS for Inhibitors of HP1-beta Chromodomain Interactions with Methylated Histone Tails | AID 540317, 2011 | AlphaScreen HP1-beta / biotin-H3K9me3 peptide binding | Potency, µM (doses to about 114 µM), actives largely listed as inhibitors | hit rate 0.56% among 390,000 | Chromobox protein homolog 1 (Homo sapiens), P83916; note: nearly all actives have a fitted effect of over 70% in size
#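 AlphaScreen: HP1-beta (50 nM) preformed 30 min with biotin-H3(1-18)K9me3 peptide (50 nM) in PBS pH 7.4, 0.01% Tween-20. Compound added for 30 min at RT, then streptavidin donor/nickel chelate acceptor beads (10 ug/mL) for 30 min.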
# Sfp PPTase inh = qHTS Assay for Inhibitors of Bacillus subtilis Sfp phosphopantetheinyl transferase (PPTase); Biochemical Sfp PPTase activity, qHTS; Potency, µM, hits mostly inhibitors; hit rate 3.5% among 310,000; AID 1490, 2009;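 note: the enzyme is Sfp with the accession as filed and its product quenches rhodamine fluorescence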
#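 Compounds were incubated with enzyme (final 15 nM) for 15 min at room temperature before substrate addition started the reaction. Fluorescence at 525 nm excitation, 598 nm emission was recorded immediately and after 30 minutes.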
# JMJD2A Tudor = qHTS Assay for Inhibitors of JMJD2A-Tudor Domain. Lysine-specific demethylase 4A (Homo sapiens), O75164. AlphaScreen JMJD2A-Tudor / H3K4me3 peptide binding. Potency, µM (titrated, usually from 114 µM), hits mostly inhibitors. hit rate 4.4% among 390,000; note: nearly all actives have a fitted effect of over 50% in size
# G9a block = qHTS Assay for Inhibitors of Histone Lysine Methyltransferase G9a; Histone-lysine N-methyltransferase EHMT2 (Homo sapiens), Q96KQ7; G9a H3K9 monomethylation, AlphaScreen, 2 h; Potency, µM (highest dose often 102 µM), most hits filed as inhibitors; hit rate 8.8% among 350,000; note: nearly all actives have a fitted effect of over 75% in size
#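 Using a bead-based AlphaScreen, monomethylated H3K9 product from 2 h room-temperature reactions (G9a 20 nM, peptide 500 nM, SAM 20 uM) was detected with 0.5 ug/mL rabbit anti-H3K9me1 antibody.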
# BAZ2B inh = qHTS Assay for Inhibitors of BAZ2B; AlphaScreen BAZ2B-H3K14Ac peptide displacement; hit rate 4.4% among 360,000; Potency, µM (doses to about 114 µM), usual class: inhibitors; note: nearly all actives have a fitted effect of over 60% in size
#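 BAZ2B (50 nM) with biotin-H3(5-23)K14Ac peptide (50 nM) in PBS pH 7.4, 0.01% Tween-20, preformed 30 min, then compound 30 min at room temperature; top concentration 110uM. AlphaScreen streptavidin donor/nickel chelate acceptor beads (10 ug/mL final), 20 min dark, signal read.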
# TbPYK inh = qHTS of Trypanosoma Brucei Inhibitors: Confirmatory Assay for Cherry-picked Compounds | shares compounds with PLK1 PBD block | recombinant TbPYK, Kinase-Glo ATP luminescence | Potency, µM (titrated, usually from 76.9 µM), usual class: inhibitors | hit rate 67% among 890 | AID 720569, 2013; note: nearly all actives have a fitted effect of over 70% in size
# TbPYK ADP-Glo = qHTS of Trypanosoma Brucei Inhibitors: Orthogonal Assay for Cherry-picked Compounds. shares compounds with PLK1 PBD block. recombinant TbPYK, ADP-Glo luminescence, 60 min. Potency, µM (top dose mostly 76.9 µM), hits mostly inhibitors. hit rate 62% among 890. AID 720584, 2013; note: nearly all actives have a fitted effect of over 75% in size
# Numbers stand for hits; n = inactive; u = inconclusive; x = no result shown; [ ] = another dose, or the depositor's remark. Shown are actives, neighbours in structure and some others; about 12% of the full set was active somewhere. Calls come from the whole dose curve; as a rule, active = well fitted curve in the direction sought with a large enough effect; inconclusive = small, poorly fitted or top-dose-only effect, or another doubt; inactive = no such curve, though single readings can be large; an effect the other way counts as inactive or inconclusive.
SMILES,PLK1 PBD block,HP1b binding inh,Sfp PPTase inh,JMJD2A Tudor,G9a block,BAZ2B inh,TbPYK inh,TbPYK ADP-Glo
C#CCN1C(C)=C(C(=O)CCO)[C@@H](c2cccc(-n3oo3)c2)C(C(=O)OC)=C1C,x,x,n,x,x,x,x,x
COc1cccc(OCCNC(=O)c2cc([N+](=O)[O-])cc([N+](=O)[O-])c2)c1,n,n,n,n,u,n,x,x
O=C1NC(=S)NC(=O)C1=Cc1ccc(Br)s1,2.12µM,u,15.8µM,28.2µM,x,56.2µM,10µM,15.8µM
CN1C(=S)CN=C(c2ccccc2)c2cc(Cl)ccc21,x,x,n,x,n[12.7 µM],x,x,x
CCn1c(C)c(C(=O)O)c2cc(OC)ccc21,n,n,n,n,n[12.7 µM],n,x,x
Nc1nccc(-c2c(-c3ccc(F)cc3)ncn2C2CCNCC2)n1,x,x,n,x,x,x,x,x
CCOc1ccccc1N1C(=O)NC(=O)/C(=C/c2ccc3c4c(cccc24)CC3)C1=O,6.7µM,n,56.2µM,79.4µM,n[0.501 µM],50.1µM,u,u
CN1CCCN(C(=O)COc2ccccc2)CC1,n,n,n,n,x,n,x,x
O=C1NC(=O)C(=Cc2cc3c(cc2[N+](=O)[O-])OCO3)C(=O)N1,13.4µM,n,n,n,7.94µM,n,8.91µM,u
c1cc(CN2CC3(CCNCC3)C2)ccn1,x,x,n,x,n[12.7 µM],x,x,x
C=CCC1C(=O)NC(=S)NC1=O,29.9µM,n,50.1µM,89.1µM,8.91µM,n,0.562µM,1.78µM
CCOC(=O)c1c(C)n(Cc2ccc(F)cc2)c2ccc(O)cc12,n,n,22.4µM,u,n[12.7 µM],n,u,17.8µM
CC(=O)n1cc(C=C2C(=O)NC(=O)NC2=O)c2ccccc21,4.23µM,n,22.4µM,u,10µM,n,22.4µM,35.5µM
CCCCCC[C@H]1C(=O)O[C@H](C)[C@H](NC(=O)c2cccc(NC=O)c2O)C(=O)O[C@@H](C)[C@@H]1OC(=O)CC(C)C,x,x,n,x,x,x,x,x
O=C(O)CCn1cc(C=C2C(=O)NC(=O)NC2=O)c(-c2ccc(Br)cc2)n1,2.67µM,n,u,n,10µM,n,14.1µM,28.2µM
O=c1[nH]c(=S)n(-c2ccccc2F)c(O)c1C=Nc1ccc(N2CCOCC2)cc1,n,n,n,n,n,n,x,x
O=C1NCCOC(=O)[C@H](Cc2ccc(F)cc2)CC/C=C/C[C@H]1CC(=O)N(CCO)Cc1ccccc1,n,n,x,n,x,x,x,x
CCOC(=O)c1c(/N=C/C2C(=O)NC(=S)NC2=O)sc2c1CCC2,n,n,12.6µM,50.1µM,u,n,u,u
O=C(O)CCn1cc(C=C2C(=O)NC(=S)NC2=O)c(-c2cccc(Cl)c2)n1,4.74µM,n,22.4µM,50.1µM,2.51µM,u,7.08µM,u
O=C1NC(=O)C(=Cc2ccc(SC3CCCCC3)o2)C(=O)N1,0.597µM,50.1µM,28.2µM,u,11.2µM,44.7µM,28.2µM,39.8µM
C[N+](C)(C)CC(=O)[O-],x,x,n,x,n[2.33 µM],x,x,x
O=C(O)c1ccccc1-c1ccc(C=C2C(=O)N(c3ccccc3)C(=S)N(c3ccccc3)C2=O)o1,2.67µM,n,50.1µM,50.1µM,n[0.501 µM],70.8µM,31.6µM,39.8µM
O=C1NC(=O)C(=Cc2ccccc2[N+](=O)[O-])C(=O)N1,11.9µM,n,x,n,x,x,8.91µM,28.2µM
CS(=O)(=O)c1ccc(C2=C(CNC(=O)c3nccs3)[C@H]3CC[C@@H](C2)N3Cc2ccco2)cc1,n,x,x,x,x,x,x,x
CCOC(=O)c1cccc(NC(=O)c2c(O)[nH]c(=O)[nH]c2=O)c1,n,u,x,u,x,x,x,x
SMILES,PLK1 PBD block,HP1b binding inh,Sfp PPTase inh,JMJD2A Tudor,G9a block,BAZ2B inh,TbPYK inh,TbPYK ADP-Glo
O=C1NC(=O)C(=Cc2ccsc2)C(=O)N1,6.7µM,n,u,n,n,n,14.1µM,u
CC(C)(O)C(Cl)(Cl)Cl,x,x,n,x,u,x,x,x
C[C@H](NC(=O)[C@@H](N)Cc1ccc(O)cc1)C(=O)N[C@@H](Cc1ccccc1)C(=O)N[C@@H](Cc1ccccc1)C(N)=O,x,x,n,x,n,x,x,x
Fc1cccc(-c2ccc3c(c2)CN(C(=S)NCCc2ccccc2)Cc2cnnn2-3)c1,n,x,x,x,x,x,x,x
CN(C)c1ccc(C=C2C(=O)NC(=O)NC2=O)cc1[N+](=O)[O-],7.52µM,n,25.1µM,n[11.4 µM],u,x,15.8µM,31.6µM
Cc1cc(C=C2C(=O)N(C)C(=S)N(C)C2=O)c(C)n1-c1cccnc1,2.12µM,n,n,n,8.91µM,44.7µM,u,u
CC(C)COP(=O)(c1ccc(N(C)C)cc1)C(Nc1ccccc1)c1ccccc1 (stereo not given),n,n,n,n,u,u,x,x
O=C1NC(=O)N(c2cccc(Br)c2)C(=O)/C1=C/c1ccsc1,2.38µM,n,20µM,n,10µM,n,u,u
O=C1NC(=O)C(=Cc2csc3ccccc23)C(=O)N1,2.12µM,n,17.8µM,n,8.91µM,u,15.8µM,31.6µM
NC(Cc1ccc(O)cc1)C(=O)NN=Cc1ccc(N(CCCl)CCCl)cc1 (stereo not given),n,n,x,u,x,x,x,x
Cc1cccc(N2C(=O)NC(=O)/C(=C/c3cc4c(cc3[N+](=O)[O-])OCO4)C2=O)c1,5.32µM,u,35.5µM,79.4µM,8.91µM,n,20µM,u
COc1ccc(CNC(=O)Cn2c(=O)oc3cc(S(=O)(=O)N4CCCC4)ccc32)cc1,n,n,n,n,n,n,x,x
O=C1NC(=O)C(=Cc2cccs2)C(=O)N1,2.67µM,n,x,n,x,x,14.1µM,31.6µM
CCc1ccc(-n2nc(C)c3c(C(=O)NCCc4ccc(OC)c(OC)c4)cc(C)nc32)cc1,x,n,x,n,n,n,x,x
CC(C)CC(CN)CC(=O)O (stereo not given),x,x,n,x,n[2.33 µM],x,x,x
Cc1cc(C=C2C(=O)NC(=O)NC2=O)c(C)n1-c1ccc2c(c1)OCO2,n,n,n,n,u,n,x,x
O=C1NC(=O)N(c2ccc(F)cc2)C(=O)/C1=C/c1ccsc1,6.7µM,n,u,n,14.1µM,n,u,n
CN(C)c1ccc(C=C2C(=O)NC(=S)NC2=O)cc1[N+](=O)[O-],3.77µM,u,n,35.5µM,7.08µM,u,4.47µM,14.1µM
